“And” between values parts separate entries of the source, which are not always exact repeats. Identical values can stand only once. The panel holds about 79,000 compounds, 15% with a hit somewhere; the sample as a whole holds those more often. The source made the active and inactive calls. Cut-off read from the data, not from the text of the source: active = growth inhibition above about 70%; inactive = the rest.
Tests used:
[1] = NCI Yeast Anticancer Drug Screen. Data for the rad50 strain (AID 155);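 note: 0% = growth of vehicle-only cultures of the same strain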; conditions: S. cerevisiae rad50 strain growth inhibition; at 50.0 µM; stronger effect = higher value
Outline: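 Compounds were tested on a yeast strain with an engineered DNA damage repair alteration; the reported value is growth inhibition normalised to vehicle treatment.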

[2] = NCI Yeast Anticancer Drug Screen. Data for the mec2-1 strain (AID 157); conditions: S. cerevisiae mec2-1 strain, stronger effect = higher value
Outline: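 Readout is yeast growth inhibition, normalised to vehicle-treated controls, in the mec2-1 strain exposed to compound.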

[3] = NCI Yeast Anticancer Drug Screen. Data for the sgs1 mgt1 strain (AID 161);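 note: 0% = growth of cultures given vehicle only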; conditions: S. cerevisiae sgs1 mgt1 strain, stronger effect = higher value
Outline: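 Yeast cells carrying a defined DNA-repair defect were exposed to test compounds. Growth inhibition was measured relative to vehicle-treated controls.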

[4] = NCI Yeast Anticancer Drug Screen. Data for the cln2 rad14 strain (AID 165);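 note: 0% = growth equal to vehicle treated cultures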; conditions: S. cerevisiae cln2 rad14 strain, stronger effect = higher value
Outline: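 Relative to vehicle controls, growth inhibition of compound-treated cln2 rad14 yeast was recorded.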

[5] = NCI Yeast Anticancer Drug Screen. Data for the mlh1 rad18 strain (AID 175); conditions: S. cerevisiae mlh1 rad18 strain growth inhibition, stronger effect = higher value
Outline: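 Test agents were incubated with a yeast strain of defined genotype (DNA damage repair defect). Inhibition of growth was derived by comparison with vehicle-exposed cultures.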

[6] = NCI Yeast Anticancer Drug Screen. Data for the bub3 strain (AID 167); conditions: S. cerevisiae bub3 mutant strain, stronger effect = higher value
Outline: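 Growth of a checkpoint-deficient yeast mutant is measured after compound exposure. Values represent inhibition relative to vehicle.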

[7] = at 5.0 µM (retest, dose inferred, filed as 0.5)
[8] = at 50.0 µM (retest, dose inferred, filed as 5.0)

Measured: growth inhibition

O=C(O)CCC(C(=O)O)N1C(=O)c2ccccc2C1=O (stereo not given)
inactive: [1] 9.3% and -0.9% | [2]; at 50.0 µM -0.3% and -41.5% | [3]; at 50.0 µM 0.3% and -24.4% | [4]; at 50.0 µM -30.1% and -10.7% | [5]; at 50.0 µM 8.6% and -0.75%

O=C1c2ccccc2C(=O)c2c(O)c(Cl)cc(O)c21
inactive: [2]; [7] 2% | [2]; [8] 26% | [2]; at 50.0 µM 1.3% | [3]; [7] 7% | [3]; at 50.0 µM 38.3% | [4]; [7] 5% | [4]; [8] 9% | [4]; at 50.0 µM -55.6% | [6]; [7] 4% | [6]; [8] 38% | [6]; at 50.0 µM -2.2% | [5]; [7] 6% | [5]; [8] 57%
active: [3]; [8] 71% | [5]; at 50.0 µM 78%

O=C(O)C1CC[N-]CC1.O=C(O)C1CC[N-]CC1.[Cl][Pt+2][Cl]
inactive: [1] 14.8% and -3.75% | [2]; at 50.0 µM 13.6% and -0.6% | [3]; at 50.0 µM 24.4% and -1.25% | [4]; at 50.0 µM -5.25% and -42.3% | [6]; at 50.0 µM -5.8% and -2.85% | [5]; at 50.0 µM 17.5% and 5.45%

CCN1CCCC(Nc2cc(C)nc(/N=C(/N)Nc3ccc(Cl)c(Cl)c3)n2)C1 (stereo not given)
active: [2]; [8] 98% | [2]; at 50.0 µM 92% | [3]; [8] 97% | [3]; at 50.0 µM 86.7% | [4]; [8] 86% | [4]; at 50.0 µM 82.7% | [6]; [8] 96% | [6]; at 50.0 µM 83.6% | [5]; [8] 97% | [5]; at 50.0 µM 83.2%
inactive: [2]; [7] 32% | [3]; [7] 48% | [4]; [7] 55% | [6]; [7] 29% | [5]; [7] 57%

Cc1ccc(C(=O)/C=C/c2ccc3c(c2)OCO3)cc1
inactive: [1] -6.75% and 8.6% | [2]; at 50.0 µM 16% and -4.7% | [3]; at 50.0 µM 13.6% and 21.4% | [6]; at 50.0 µM 29.4% and 25.3% | [5]; at 50.0 µM 15.4% and 37%

O=C1C(=O)c2cc([N+](=O)[O-])ccc2-c2ccccc21
inactive: [2]; [7] 34% | [3]; [7] 32% | [4]; [7] 19% | [6]; [7] 43% | [5]; [7] 54%
active: [2]; [8] 97% | [2]; at 50.0 µM 95.8% | [3]; [8] 95% | [3]; at 50.0 µM 96.2% | [4]; [8] 96% | [4]; at 50.0 µM 96.3% | [6]; [8] 89% | [6]; at 50.0 µM 98.1% | [5]; [8] 97% | [5]; at 50.0 µM 97.8%

Oc1ccc(Cl)cc1C(c1cc(Cl)ccc1O)C(Cl)(Cl)Cl
active: [2]; [7] 99% | [2]; [8] 99% | [2]; at 50.0 µM 99.6% | [3]; [7] 100% | [3]; [8] 100% | [3]; at 50.0 µM 99.4% | [4]; [7] 99% | [4]; [8] 99% | [4]; at 50.0 µM 99.1% | [6]; [7] 100% | [6]; [8] 99% | [6]; at 50.0 µM 99.5% | [5]; [7] 99% | [5]; [8] 99% | [5]; at 50.0 µM 99.2%

O=C1CCOC2=C1COC2=O
inactive: [3]; at 50.0 µM -2.4% and -0.6% | [4]; at 50.0 µM -25.6% and 12.3% | [6]; at 50.0 µM -7.95% and 19.6% | [5]; at 50.0 µM -1.2% and 16.6%
